Measurements taken from PubChem BioAssay (NCATS).
Inconclusive results are not listed. Calls of active or inactive are those of the source. Unless noted, the call rests on the fitted dose curve; in most records, active means well fitted curve in the direction sought with a large enough effect; inconclusive means small, poorly fitted or top-dose-only effect, or another doubt; inactive means no such curve, though single readings can be large; an effect the other way counts as inactive or inconclusive.

Tests used:
[1] = biological target: Cytochrome P450 3A4 (Homo sapiens) (UniProt P08684); assay: qHTS Assay for Activators of Cytochrome P450 3A4 (AID 885); further: nearly all actives have a fitted effect of over 65% in size
Cytochrome P450 3A4 (Homo sapiens), sequence (P08684 whole entry, looked up): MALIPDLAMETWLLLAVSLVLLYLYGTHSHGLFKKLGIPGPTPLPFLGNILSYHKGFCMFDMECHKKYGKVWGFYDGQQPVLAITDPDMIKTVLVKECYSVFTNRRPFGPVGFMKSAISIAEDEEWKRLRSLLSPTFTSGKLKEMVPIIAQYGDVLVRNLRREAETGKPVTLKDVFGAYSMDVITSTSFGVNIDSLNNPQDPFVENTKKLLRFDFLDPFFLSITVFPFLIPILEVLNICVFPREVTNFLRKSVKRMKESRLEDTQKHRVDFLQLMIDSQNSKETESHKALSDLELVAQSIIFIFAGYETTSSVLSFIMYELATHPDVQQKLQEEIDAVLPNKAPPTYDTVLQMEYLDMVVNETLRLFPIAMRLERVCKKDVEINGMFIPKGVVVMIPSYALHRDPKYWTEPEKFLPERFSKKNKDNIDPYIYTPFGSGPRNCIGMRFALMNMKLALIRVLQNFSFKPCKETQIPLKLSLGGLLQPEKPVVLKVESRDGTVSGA
In short: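 Quantitative HTS format: compounds preincubated with 20nM human CYP3A4 and Luciferin-PPXE substrate at KM, reaction started by NADPH regeneration, stopped after 60 min, luciferase luminescence read 20 min later.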

[2] = qHTS Assay for Lipid Storage Modulators (AID 1519; calls by dose curve); settings: Drosophila S3 cells, BODIPY lipid droplet/cell ratio, laser cytometry, cells loaded with oleic acid; for activity change, negative = inhibition: at 57.5 µM (top of the series)
In short: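 Cells seeded at 5,000 per well were treated with compounds over a concentration series and loaded with oleic acid (400 uM, as added). Lipid droplet fluorescence (488 nm excitation, 500-530 nm channel) was read by laser-scanning cytometry and normalized to 20 uM Triacsin C.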

[3] = biological target: DNA dC->dU-editing enzyme APOBEC-3G (Homo sapiens) (UniProt Q9HC16); assay: qHTS for inhibitors of Vif-A3G interactions: Validation (AID 588379); further: 0% is about no effect
DNA dC->dU-editing enzyme APOBEC-3G (Homo sapiens), sequence (Q9HC16 whole entry, looked up): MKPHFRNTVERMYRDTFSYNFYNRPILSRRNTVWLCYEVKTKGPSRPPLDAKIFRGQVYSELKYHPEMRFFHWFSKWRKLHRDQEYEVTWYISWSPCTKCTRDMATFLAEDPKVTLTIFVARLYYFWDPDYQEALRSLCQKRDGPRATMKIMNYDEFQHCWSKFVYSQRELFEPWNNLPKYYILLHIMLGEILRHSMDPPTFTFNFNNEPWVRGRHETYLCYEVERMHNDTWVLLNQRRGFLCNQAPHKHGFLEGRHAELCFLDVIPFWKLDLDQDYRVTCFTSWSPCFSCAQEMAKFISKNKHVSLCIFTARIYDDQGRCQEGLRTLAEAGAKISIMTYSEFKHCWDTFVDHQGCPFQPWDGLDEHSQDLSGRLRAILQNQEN
In short: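 HeLa cells stably expressing Vif and A3G-eYFP, 700 cells/well, incubated overnight at 37 deg C, then exposed to compound overnight at 37 deg C. Inhibition of Vif-mediated degradation read as increased yellow fluorescence (Ex 488/Em 500-530) by laser-scanning cytometry.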

[4] = Confirmation and Secondary Assay for Modulators of Hemoglobin Beta Chain Splicing at IVS2 654 locus (AID 910);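 further: HeLa cells stably carrying EGFP split by mutant beta-globin IVS2-654 intron; per-well total GFP intensity by laser scanning cytometry after 2-day treatment; % of control where 0% means no effect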
In short: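 Readout: per-well total peak green fluorescence (488 nm ex, 500–520 nm em) from objects 5–250 µm, reflecting correct splicing of an EGFP-654 reporter. Compounds were applied for 2 days at 37 °C to overnight-plated HeLa EGFP-654 cells; controls were DMSO and 500 nM IVS2-654 PNA.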

[5] = Confirmation and Secondary Assay for Modulators of Hemoglobin Beta Chain Splicing at IVS2 705 locus (AID 930);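 further: HeLa cells stably expressing the EGFP-705 splicing reporter; GFP fluorescence per well restored by corrected splicing of the IVS2-705 intron in EGFP; % of control where 0% means no effect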
In short: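 Assay measures total GFP intensity per well in HeLa EGFP-705 cells after 2 days with compound; mis-splicing normally truncates EGFP, so fluorescence indicates corrected splicing.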

[6] = biological target: Ubiquitin carboxyl-terminal hydrolase 1 (Homo sapiens) (UniProt O94782); assay: Inhibitors of USP1/UAF1: Pilot qHTS (AID 504865);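 further: rhodamine fluorescence freed from ubiquitin-rhodamine substrate followed over time; top concentration of the series differs between compounds; on the % scale 0 is the no-effect control and ±100 the full control effect; nearly all actives have a fitted effect of over 35% in size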
Ubiquitin carboxyl-terminal hydrolase 1 (Homo sapiens), sequence (O94782 whole entry, looked up): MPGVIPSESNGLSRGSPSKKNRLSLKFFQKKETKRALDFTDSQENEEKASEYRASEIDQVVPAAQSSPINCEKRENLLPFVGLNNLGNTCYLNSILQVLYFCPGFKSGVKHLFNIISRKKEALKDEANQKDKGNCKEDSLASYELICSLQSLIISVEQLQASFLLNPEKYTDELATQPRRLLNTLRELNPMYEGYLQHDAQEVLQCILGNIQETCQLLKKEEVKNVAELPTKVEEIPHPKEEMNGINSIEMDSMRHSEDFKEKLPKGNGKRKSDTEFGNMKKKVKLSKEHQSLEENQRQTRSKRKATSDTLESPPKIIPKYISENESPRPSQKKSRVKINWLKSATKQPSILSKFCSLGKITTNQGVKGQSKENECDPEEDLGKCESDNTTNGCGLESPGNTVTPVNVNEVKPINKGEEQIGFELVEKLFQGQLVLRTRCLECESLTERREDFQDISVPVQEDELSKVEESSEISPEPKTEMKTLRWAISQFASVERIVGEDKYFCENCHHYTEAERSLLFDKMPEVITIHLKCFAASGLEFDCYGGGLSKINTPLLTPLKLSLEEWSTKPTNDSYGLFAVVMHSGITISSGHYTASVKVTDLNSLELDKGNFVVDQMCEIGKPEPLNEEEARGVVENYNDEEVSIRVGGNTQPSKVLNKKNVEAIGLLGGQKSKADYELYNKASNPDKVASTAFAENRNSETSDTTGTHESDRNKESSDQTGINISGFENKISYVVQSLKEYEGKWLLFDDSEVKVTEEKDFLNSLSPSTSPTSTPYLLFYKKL
In short: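 Kinetic fluorescence assay: 1nM USP1/UAF1, 15 min compound preincubation, then 150nM Ub-Rho; 480/540 nm.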

[7] = biological target: Cytochrome P450 3A4 (Homo sapiens) (UniProt P08684); assay: qHTS Assay for Inhibitors and Substrates of Cytochrome P450 3A4 (AID 884); further: nearly all actives have a fitted effect of over 50% in size; further: potency means the concentration at half of the fitted maximal effect
In short: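 20 nM human CYP3A4 with 25 uM Luciferin-PPXE (at KM) in 200 mM KPO4, preincubated 10 min with compound; NADPH regeneration started a 60 min RT reaction. Luciferin detected by luminescence, normalized to 57 uM ketoconazole as full inhibition.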

[8] = biological target: Estrogen receptor (Homo sapiens) (UniProt P03372); assay: qHTS assay for small molecule antagonists of estrogen receptor alpha signaling (AID 588513; active means well fitted curve in the direction sought with a large enough effect in the signal ratio, with a control signal flat, not every such curve was filed as active; the % refers to the signal ratio; further: on the % scale 0 is the no-effect control and ±100 the full control effect)
Estrogen receptor (Homo sapiens), sequence (P03372 whole entry, looked up): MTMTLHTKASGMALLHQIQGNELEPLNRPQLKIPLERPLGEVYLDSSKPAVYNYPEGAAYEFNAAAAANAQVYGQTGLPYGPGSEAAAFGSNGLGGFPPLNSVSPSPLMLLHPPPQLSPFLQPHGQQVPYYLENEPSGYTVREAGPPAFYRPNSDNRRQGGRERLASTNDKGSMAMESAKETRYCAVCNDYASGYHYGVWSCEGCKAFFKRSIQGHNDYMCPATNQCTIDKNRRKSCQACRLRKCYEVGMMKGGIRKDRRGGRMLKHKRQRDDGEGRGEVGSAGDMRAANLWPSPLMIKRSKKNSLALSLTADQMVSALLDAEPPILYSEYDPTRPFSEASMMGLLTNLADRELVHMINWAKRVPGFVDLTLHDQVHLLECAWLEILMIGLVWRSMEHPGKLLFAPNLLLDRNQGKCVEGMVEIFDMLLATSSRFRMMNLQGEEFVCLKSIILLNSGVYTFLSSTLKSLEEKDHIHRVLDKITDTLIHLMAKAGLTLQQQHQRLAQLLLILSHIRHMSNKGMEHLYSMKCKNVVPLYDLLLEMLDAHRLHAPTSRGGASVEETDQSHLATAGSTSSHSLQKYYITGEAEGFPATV
In short: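 Cells were plated at 5000/well and incubated 4 h at 37 C. Compounds were added as 1:2 dilution series, duplicates. 17-beta-estradiol (0.5nM final) was added for 18 h before CCF4 detection.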

[9] = biological target: Estrogen receptor (Homo sapiens) (UniProt P03372); assay: qHTS assay for small molecule agonists of estrogen receptor alpha signaling (AID 588514; calls by dose curve;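 further: 0% = vehicle only and 100% = reference agonist; nearly all actives have a fitted effect of over 70% in size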)
In short: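 ER-alpha-UAS-bla GripTite HEK293 cells, 5000/well in 2% charcoal/dextran-stripped FBS medium, treated with compound titrations 18 h at 37 C. CCF4 beta-lactamase read by fluorescence after 2 h RT; normalised to 20 nM 17-beta-estradiol (100%) and DMSO (0%), Hill fit for EC50 and efficacy.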

[10] = biological target: Glucocorticoid receptor (Homo sapiens) (UniProt P04150); assay: qHTS assay for small molecule agonists of glucocorticoid receptor signaling (AID 588532; active means well fitted curve in the direction sought with a large enough effect in the signal ratio, with a control signal flat; the % refers to the signal ratio;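 further: 100% = dexamethasone at 0.1 µM and 0% = DMSO only wells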); settings: HeLa MMTV-bla, beta-lactamase ratio, agonist, 18 h; stronger effect = higher value; percent of dexamethasone control, DMSO zero
Glucocorticoid receptor (Homo sapiens), sequence (P04150 whole entry, looked up): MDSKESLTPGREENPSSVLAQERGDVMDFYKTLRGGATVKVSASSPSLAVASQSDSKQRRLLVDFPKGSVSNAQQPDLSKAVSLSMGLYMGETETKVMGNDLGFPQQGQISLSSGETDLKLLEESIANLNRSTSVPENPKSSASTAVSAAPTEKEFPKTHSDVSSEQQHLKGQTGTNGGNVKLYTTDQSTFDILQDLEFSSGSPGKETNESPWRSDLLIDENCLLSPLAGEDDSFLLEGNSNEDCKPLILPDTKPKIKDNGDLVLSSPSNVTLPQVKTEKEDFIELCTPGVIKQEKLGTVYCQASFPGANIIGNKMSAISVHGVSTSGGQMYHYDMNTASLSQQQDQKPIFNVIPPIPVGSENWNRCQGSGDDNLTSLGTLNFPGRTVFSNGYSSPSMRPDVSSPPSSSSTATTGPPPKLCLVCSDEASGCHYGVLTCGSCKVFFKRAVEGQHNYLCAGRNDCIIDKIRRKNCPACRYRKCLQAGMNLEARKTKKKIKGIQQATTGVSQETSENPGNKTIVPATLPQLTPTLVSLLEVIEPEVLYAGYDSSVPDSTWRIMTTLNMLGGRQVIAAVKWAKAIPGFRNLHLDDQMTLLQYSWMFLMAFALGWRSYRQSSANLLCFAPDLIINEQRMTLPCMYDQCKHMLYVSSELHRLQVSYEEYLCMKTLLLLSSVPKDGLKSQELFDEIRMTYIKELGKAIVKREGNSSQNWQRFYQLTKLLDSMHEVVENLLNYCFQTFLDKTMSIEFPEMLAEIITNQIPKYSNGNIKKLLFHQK
In short: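 Agonist-mode qHTS: GRE-driven beta-lactamase in HeLa cells exposed 18 h to titrated compounds (up to 92 uM), then CCF4 ratio read after 2 h at RT; Hill-fitted EC50, efficacy relative to 0.1 uM dexamethasone.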

[11] = biological target: Glucocorticoid receptor (Homo sapiens) (UniProt P04150); assay: qHTS assay for small molecule antagonists of glucocorticoid receptor signaling (AID 588533; active means well fitted inhibition curve with a large enough effect in the signal ratio, with a control signal flat, not every such curve was filed as active; the % refers to the signal ratio;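 further: cells stimulated with 2 nM dexamethasone as agonist; on the % scale 0 is the no-effect control and ±100 the full control effect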)
In short: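 Antagonist-mode qHTS: compound titrations added to GRE-bla HeLa cells, then dexamethasone 2 nM final; 18 h, 37 C. CCF4 FRET fluorescence normalized to dexamethasone and DMSO; IC50 from Hill fit.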

[12] = biological target: Peroxisome proliferator-activated receptor delta (Homo sapiens) (UniProt Q03181); assay: qHTS assay for small molecule agonists of peroxisome proliferator-activated receptor delta signaling (AID 588534; calls by dose curve;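 further: 0% = DMSO basal wells and 100% = positive control agonist at 10 µM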)
Peroxisome proliferator-activated receptor delta (Homo sapiens), sequence (Q03181 whole entry, looked up): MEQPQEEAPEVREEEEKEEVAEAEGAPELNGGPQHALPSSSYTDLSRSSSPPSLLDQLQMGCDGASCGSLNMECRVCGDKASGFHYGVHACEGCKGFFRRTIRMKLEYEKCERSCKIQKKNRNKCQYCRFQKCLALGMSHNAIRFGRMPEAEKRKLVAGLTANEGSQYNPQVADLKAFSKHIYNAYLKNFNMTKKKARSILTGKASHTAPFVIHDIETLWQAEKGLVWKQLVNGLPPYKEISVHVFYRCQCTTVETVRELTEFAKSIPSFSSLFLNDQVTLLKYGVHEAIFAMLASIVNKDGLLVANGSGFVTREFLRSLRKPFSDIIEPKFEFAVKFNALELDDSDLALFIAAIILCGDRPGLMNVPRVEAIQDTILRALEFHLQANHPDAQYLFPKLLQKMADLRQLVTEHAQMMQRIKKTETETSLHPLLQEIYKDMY
In short: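 Cells carrying a PPAR-delta beta-lactamase reporter were treated with compounds for 18 h at 37 °C in agonist mode. CCF4 fluorescence was read after 2 h; EC50 and efficacy from Hill fits.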

[13] = qHTS assay for small molecule antagonists of peroxisome proliferator-activated receptor delta signaling (AID 588535; active means well fitted inhibition curve with a large enough effect in the signal ratio, with a control signal flat, not every such curve was filed as active; the % refers to the signal ratio;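 on max response: cells co-treated with a PPAR-delta agonist as stimulator during compound exposure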); settings: HEK293T PPARd-UAS-bla, beta-lactamase FRET ratio, 18 h; 460 nm channel
In short: (§1)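 HEK293T PPAR-delta-UAS-bla cells, 4000/well, 2% charcoal/dextran FBS; 5 h 37 C; cpd titration; 18 h 37 C; CCF4 2 h RT; FI 460/530 nm; Hill fit → IC50, efficacy.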

[14] = biological target: Peroxisome proliferator-activated receptor delta (Homo sapiens) (UniProt Q03181); assay: as above
In short: as §1

[15] = biological target: Peroxisome proliferator-activated receptor gamma (Homo sapiens) (UniProt P37231); assay: qHTS assay for small molecule agonists of peroxisome proliferator-activated receptor gamma signaling (AID 588536; active means well fitted curve in the direction sought with a large enough effect in the signal ratio, with a control signal flat, not every such curve was filed as active; the % refers to the signal ratio;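 further: 0% = DMSO basal wells and 100% = rosiglitazone at 2 µM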)
In short: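 HEK293 UAS-bla reporter line, 1% charcoal/dextran FBS; titration, 16 h, 37 C; CCF4 loading 2 h RT; fluorescence 460/530 nm. Normalized to rosiglitazone 2 uM = 100%, DMSO = 0%.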

[16] = qHTS assay for small molecule agonists of retinoid X receptor alpha signaling (AID 588544; calls by dose curve;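 on activation: 0% = DMSO basal wells and 100% = reference agonist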); settings: HEK293T RXRa-UAS-bla, beta-lactamase reporter, 18 h; 530 nm emission
[17] = biological target: Retinoic acid receptor RXR-alpha (Homo sapiens) (UniProt P19793); assay: as above
Retinoic acid receptor RXR-alpha (Homo sapiens), sequence (P19793 whole entry, looked up): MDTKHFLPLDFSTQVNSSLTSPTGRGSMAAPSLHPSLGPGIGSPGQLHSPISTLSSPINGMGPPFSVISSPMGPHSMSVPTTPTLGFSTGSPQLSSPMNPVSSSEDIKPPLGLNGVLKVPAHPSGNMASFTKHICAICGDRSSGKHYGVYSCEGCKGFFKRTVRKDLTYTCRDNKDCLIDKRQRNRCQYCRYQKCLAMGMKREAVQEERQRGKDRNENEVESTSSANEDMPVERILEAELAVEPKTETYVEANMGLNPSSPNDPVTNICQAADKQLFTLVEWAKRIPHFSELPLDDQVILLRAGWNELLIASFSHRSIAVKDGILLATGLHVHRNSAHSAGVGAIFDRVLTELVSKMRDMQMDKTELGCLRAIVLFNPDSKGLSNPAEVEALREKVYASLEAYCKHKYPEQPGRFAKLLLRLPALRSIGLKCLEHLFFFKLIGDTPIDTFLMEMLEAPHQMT

[18] = biological target: Thyroid hormone receptor beta (Homo sapiens) (UniProt P10828); assay: qHTS assay for small molecule agonists of thyroid hormone receptor beta signaling (AID 588545; calls by dose curve;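 further: 0% = DMSO only and 100% = 10 nM T3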)
Thyroid hormone receptor beta (Homo sapiens), sequence (P10828 whole entry, looked up): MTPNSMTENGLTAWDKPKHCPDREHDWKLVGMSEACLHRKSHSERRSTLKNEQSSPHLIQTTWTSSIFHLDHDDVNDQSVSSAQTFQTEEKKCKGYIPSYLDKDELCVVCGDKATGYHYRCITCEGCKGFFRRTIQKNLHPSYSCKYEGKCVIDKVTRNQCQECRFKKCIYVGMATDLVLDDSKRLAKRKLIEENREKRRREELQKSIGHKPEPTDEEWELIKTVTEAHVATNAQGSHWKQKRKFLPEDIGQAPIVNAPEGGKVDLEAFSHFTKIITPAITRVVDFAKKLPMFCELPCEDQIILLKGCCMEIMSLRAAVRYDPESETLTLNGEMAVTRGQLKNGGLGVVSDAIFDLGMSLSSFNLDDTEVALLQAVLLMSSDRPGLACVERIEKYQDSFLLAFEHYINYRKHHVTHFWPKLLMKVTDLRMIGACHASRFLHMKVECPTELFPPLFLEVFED
In short: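 Compounds were tested as agonists in TR-UAS-bla-GripTite HEK 293 cells. After 18 hrs at 37 C, CCF4 substrate was added and fluorescence read after 2 hrs at room temperature.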

[19] = qHTS assay for small molecule antagonists of retinoid X receptor alpha signaling (AID 588546; active means well fitted inhibition curve with a large enough effect in the signal ratio, with a control signal flat, not every such curve was filed as active; the % refers to the signal ratio; further: potency means the concentration at half of the fitted maximal effect); settings: HEK293T RXRa-UAS-bla, beta-lactamase ratio, antagonist mode; measured here: W530 green channel, cytotoxicity proxy
In short: (§2)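 Beta-lactamase reporter inhibition, read as CCF4 fluorescence ratio (ex 405, em 460/530 nm) after 2 h at RT. HEK293T UAS-bla cells, 2500/well, were stimulated with 9-cis-RA at 500 or 100 nM final alongside test compound for 18 h at 37 C.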

[20] = biological target: Retinoic acid receptor RXR-alpha (Homo sapiens) (UniProt P19793); assay: as above; settings: HEK293T RXRa-UAS-bla, beta-lactamase ratio, antagonist mode
In short: as §2

[21] = biological target: Thyroid hormone receptor beta (Homo sapiens) (UniProt P10828); assay: qHTS assay for small molecule antagonists of thyroid hormone receptor beta signaling (AID 588547; active means well fitted inhibition curve with a large enough effect in the signal ratio, with a control signal flat, not every such curve was filed as active; the % refers to the signal ratio;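 further: cells stimulated with 0.4 nM T3 agonist during compound exposure; on the % scale 0 is the no-effect control and ±100 the full control effect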); settings: TR-UAS-bla HEK293, beta-lactamase ratio, antagonist mode, 18 h
In short: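 Inhibition of T3-driven (0.4nM final) beta-lactamase reporter activity was measured over 0.59 nM to 92 uM compound after 18 h at 37 C. The cells were GripTite HEK293 TR-UAS-bla in charcoal/dextran-stripped serum, with CCF4 ratio read-out and IC50 from Hill fits.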

[22] = qHTS assay for small molecule agonists of the antioxidant response element (ARE) signaling pathway (AID 651741; active means well fitted activation curve with a large enough effect in the signal ratio; the % refers to the signal ratio; further: % of control where 0% means no effect)
In short: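 Quantitative HTS in HepG2 cells stably expressing an ARE-beta-lactamase reporter; 16 h compound exposure at 37 C, followed by 2 h room-temperature incubation with LiveBLAzer B/G FRET substrate and fluorescence measurement.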

[23] = qHTS assay for small molecule activators of the p53 signaling pathway (AID 651743; active means well fitted activation curve with a large enough effect in the signal ratio, not every such curve was filed as active; the % refers to the signal ratio; further: potency means the concentration at half of the fitted maximal effect; on activation: % of control where 0% means no effect); settings: HCT-116 p53RE-bla, beta-lactamase FRET ratio, 16 h; activation: stronger effect = higher value
In short: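 Read-out is fluorescence intensity from the LiveBLAzer B/G FRET substrate, added for 2 hours at room temperature after HCT-116 p53RE-bla cells had been incubated with compounds for 16 hours at 37 C.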

[24] = qHTS assay for small molecule activators of the nuclear factor-kappa B (NF-kB) signaling pathway (AID 651749; active means well fitted activation curve with a large enough effect in the signal ratio; the % refers to the signal ratio; further: % of control where 0% means no effect); settings: NF-kB-bla ME-180 cells, beta-lactamase FRET ratio, 16 h; activation: stronger effect = higher value
In short: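 Readout: beta-lactamase reporter driven by an NF-kB response element, detected fluorescently as loss of FRET. Cells were the ME-180 line, treated 16 hr at 37C with pin-transferred compound.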

[25] = qHTS assay for environmental chemicals that activate the Aryl hydrocarbon Receptor (AhR) signaling pathway (AID 651777); settings: 1A2-DRE human hepatoma cells, luciferase, 24 h; activation: stronger effect = higher value; further: % of control where 0% means no effect; nearly all actives have a fitted effect of over 15% in size
In short: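 Stable CYP1A2 promoter/DRE-luciferase human hepatoma line treated 24 hr; One-Glo luminescence, 30 min RT.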

[26] = biological target: Peroxisome proliferator-activated receptor alpha (Homo sapiens) (UniProt Q07869); assay: qHTS assay for small molecule agonists of the peroxisome proliferator-activated receptor alpha (PPARalpha) signaling pathway (AID 651778); settings: PathHunter PPARalpha complementation, chemiluminescence, 6 h; stronger effect = higher value; further: % of control where 0% means no effect
Peroxisome proliferator-activated receptor alpha (Homo sapiens), sequence (Q07869 whole entry, looked up): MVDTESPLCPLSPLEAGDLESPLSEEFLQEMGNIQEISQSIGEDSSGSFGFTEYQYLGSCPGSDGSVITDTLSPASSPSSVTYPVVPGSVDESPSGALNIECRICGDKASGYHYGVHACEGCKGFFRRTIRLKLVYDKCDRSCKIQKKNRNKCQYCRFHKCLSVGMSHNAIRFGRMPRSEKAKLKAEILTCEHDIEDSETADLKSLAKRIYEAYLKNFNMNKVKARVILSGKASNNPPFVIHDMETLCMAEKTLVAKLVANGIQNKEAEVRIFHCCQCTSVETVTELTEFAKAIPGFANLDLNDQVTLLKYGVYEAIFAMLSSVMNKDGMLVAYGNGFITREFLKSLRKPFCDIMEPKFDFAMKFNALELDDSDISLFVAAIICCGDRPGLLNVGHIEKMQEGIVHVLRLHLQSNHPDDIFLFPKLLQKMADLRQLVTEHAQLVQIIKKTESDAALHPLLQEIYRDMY
In short: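 Chemiluminescence from complemented enzyme reported PPARalpha activation in cells after 6 hr of compound treatment at 37 C. The detection reagent was incubated for 60 min at room temperature, and compounds were scored as agonists.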

[27] = qHTS assay for small molecule agonists of the antioxidant response element (ARE) signaling pathway measured by Nrf2-dependant transcriptional activity (AID 720636; active means well fitted curve in the direction sought with a large enough effect in the repeat runs; an effect the other way counts as inactive or inconclusive;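 further: HepG2 cells with an ARE-driven luciferase reporter; % of control where 0% means no effect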)
In short: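 Reporter gene assay, HepG2 ARE-luc: 16 hr compound, 37 C, 5% CO2; read-out luciferase luminescence.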

[28] = qHTS assay for small molecule agonists of the antioxidant response element (ARE) signaling pathway measured by Nrf2-dependant transcriptional activity - cell viability counter screen (AID 720653; active means well fitted curve in the direction sought with a large enough effect in the repeat runs; an effect the other way counts as inactive or inconclusive; further: on the % scale 0 is the no-effect control and ±100 the full control effect); settings: ARE-bla HepG2 viability, CellTiter-Glo ATP luminescence, 16 h; stronger effect = lower value
In short: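 Cytotoxicity counter screen: intracellular ATP quantified by CellTiter-Glo luminescence in the same ARE-bla HepG2 plates, after 16 h compound exposure and a 2 h beta-lactamase substrate step.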

[29] = qHTS assay for cell viability of the p53RE-bla HCT-116 cell line (AID 743292); further: on the % scale 0 is the no-effect control and ±100 the full control effect; nearly all actives have a fitted effect of over 55% in size
In short: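 Readout: CellTiter-Glo luminescence after 30 min RT. Treatment: compounds in DMSO, 16 h, 37 C. Cells: CellSensor p53RE-bla HCT-116, 4,000/well, preincubated 5 h.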

[30] = biological target: Nuclear receptor subfamily 1 group I member 2 (Rattus norvegicus) (UniProt Q9R1A7); assay: qHTS assay for small molecule activators of the rat pregnane X receptor (rPXR) signaling pathway (AID 651751; call rule not given here; further: 0% is about no effect); settings: rPXR reporter cells, luciferase (One-Glo), 24 h
[31] = qHTS assay for small molecule activators of the human pregnane X receptor (PXR) signaling pathway (AID 720659; call rule not given here; further: 0% is about no effect)
[32] = measured here: cell count channel max response
[33] = measured here: lipid channel max response

CCN1C[C@@]2(COC)C3[C@@H](OC)C4[C@@H]1[C@@]3(C1C[C@@]3(O)[C@H](OC(=O)c5ccccc5)C1[C@]4(OC(C)=O)[C@@H](O)[C@@H]3OC)[C@@H](OC)C[C@H]2O (some centres not stated)
Potency [1]: inactive
activity change, negative = inhibition [2]: 0.0984% (inactive)
max response [2, 32]: -8.1%
max response [2, 33]: -8.3%
outcome [3]: inactive

COc1cc2c(c(OC)c1OC)-c1ccc(O)c(=O)cc1C(NC(C)=O)CC2 (configuration not stated)
Potency [4]: inactive
Potency [5]: inactive
activity change, negative = inhibition [2]: 7.7% (inactive)
max response [2, 32]: 16.6%
max response [2, 33]: 36.3%
Potency [6]: inactive

CC(C)(C#N)O[C@H]1OC(CO)C(O)C(O)C1O (some centres not stated)
Potency [7]: inactive
Potency [4]: inactive
Potency [5]: inactive
activity change, negative = inhibition [2]: 4.98% (inactive)
max response [2, 32]: 13.6%
max response [2, 33]: 22.9%

CC(C)c1ccc2c(c1O)CCC1C3=C(CC[C@]21C)C(=O)OC3 (some centres not stated)
Potency [7]: 15.8 µM (active)
Potency [1]: inactive
Potency [4]: inactive
Potency [5]: inactive
activity change, negative = inhibition [2]: 1.46% (inactive)
max response [2, 32]: -9.02%
max response [2, 33]: -0.042%

N#Cc1c(Cl)cccc1Cl
Potency [7]: inactive
Potency [4]: inactive
Potency [5]: inactive
activity change, negative = inhibition [2]: 7.12% (inactive)
max response [2, 32]: 9.19%
max response [2, 33]: 14.3%
Potency [8]: inactive
Potency [9]: inactive
activation [10]: 0.597% (inactive)
Potency [11]: inactive
outcome [12]: inactive
max response [13]: 41.3%
Potency [14]: inactive
outcome [15]: inactive
max response [16]: -4.43%
Potency [17]: inactive
outcome [18]: inactive
max response [19]: -15.4%
max response [20]: 2.12% (inactive)
activity change % (negative = inhibition) [21]: -4.17% (inactive)
Potency [22]: inactive
activation [23]: -3.69% (inactive)
activation [24]: -0.285% (inactive)
activation [25]: -0.167% (inactive)
max response [26]: 0.511% (inactive)
outcome [27]: inactive
max response [28]: 0.251% (inactive)
Potency [29]: inactive
max response [30]: 2.13% (inactive)
outcome [31]: inactive

C#CCOS(=O)OC1CCCCC1Oc1ccc(C(C)(C)C)cc1 (configuration not stated)
Potency [7]: inactive
Potency [4]: inactive
Potency [5]: inactive
activity change, negative = inhibition [2]: 5.08% (inactive)
max response [2, 32]: 0.489%
max response [2, 33]: 8.3%
max response [19]: 24.4%
Potency [20]: 7.08 µM (active)
Potency [23]: 5.62 µM (active)
activation [24]: 7.07% (inactive)
activation [25]: 0.168% (inactive)
max response [26]: -1.77% (inactive)
outcome [27]: inactive
